Laboratory results taken from the supplement of paper PMC12645437, “Orthogonal IMiD-Degron Pairs Induce Selective Protein Degradation in Cells” (ACS Chemical Biology, 2025).
Whole data set: some 8,300 sequences, median “log2 fold change of degron read counts, EGFP-low vs EGFP+ sorted cells (limma voom), compound-induced degradation” near -1.1, cut for the highest 2% near 3.2. Only a selection was taken, and the highest values are over-represented in it overall.

T1: CRBN, Q96SW2
T1 chain: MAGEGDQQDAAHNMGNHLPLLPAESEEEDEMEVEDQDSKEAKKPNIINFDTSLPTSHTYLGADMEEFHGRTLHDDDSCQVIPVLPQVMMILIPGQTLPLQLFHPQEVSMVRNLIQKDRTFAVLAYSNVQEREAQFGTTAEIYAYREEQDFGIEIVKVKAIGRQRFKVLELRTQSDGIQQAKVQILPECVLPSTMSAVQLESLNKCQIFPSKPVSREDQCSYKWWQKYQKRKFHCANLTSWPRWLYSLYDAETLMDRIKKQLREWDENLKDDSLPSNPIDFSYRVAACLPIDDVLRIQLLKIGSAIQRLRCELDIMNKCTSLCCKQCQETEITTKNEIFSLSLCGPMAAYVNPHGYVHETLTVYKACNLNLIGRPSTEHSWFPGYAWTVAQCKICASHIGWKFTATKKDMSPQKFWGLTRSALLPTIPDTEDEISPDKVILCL

B1: 46F_47I_49P_50I_52G_53R_54G_55F_67L_, Q9UKT9 (peptide)
chain: FICPICGRGFTQKGNLLRHIKL
B2: 46F_47T_49P_50I_52G_53H_54H_55F_67L_, Q9UKT9 (peptide)
chain: FTCPICGHHFTQKGNLLRHIKL
B3: 46F_47T_49E_50Q_52G_53A_54K_55F_67L_, Q9UKT9 (peptide)
chain: FTCEQCGAKFTQKGNLLRHIKL
B4: 46F_47M_49P_50V_52G_53A_54V_55F_67L_, Q9UKT9 (peptide)
chain: FMCPVCGAVFTQKGNLLRHIKL
B5: 46F_47V_49P_50V_52G_53A_54V_55F_67L_, Q9UKT9 (peptide)
chain: FVCPVCGAVFTQKGNLLRHIKL
B6: 46F_47S_49P_50V_52G_53A_54V_55F_67L_, Q9UKT9 (peptide)
chain: FSCPVCGAVFTQKGNLLRHIKL
B7: 46F_47G_49P_50V_52G_53A_54V_55F_67L_, Q9UKT9 (peptide)
chain: FGCPVCGAVFTQKGNLLRHIKL
B8: 46F_47V_49P_50Q_52G_53A_54V_55F_67L_, Q9UKT9 (peptide)
chain: FVCPQCGAVFTQKGNLLRHIKL
B9: 46F_47Q_49P_50Q_52G_53A_54V_55F_67L_, Q9UKT9 (peptide)
chain: FQCPQCGAVFTQKGNLLRHIKL
B10: 46F_47Q_49N_50I_52G_53A_54V_55F_67L_, Q9UKT9 (peptide)
chain: FQCNICGAVFTQKGNLLRHIKL
B11: 46F_47K_49N_50I_52G_53A_54V_55F_67L_, Q9UKT9 (peptide)
chain: FKCNICGAVFTQKGNLLRHIKL
B12: 46F_47D_49P_50V_52G_53A_54V_55F_67L_, Q9UKT9 (peptide)
chain: FDCPVCGAVFTQKGNLLRHIKL
B13: 46F_47Y_49N_50I_52G_53A_54V_55F_67L_, Q9UKT9 (peptide)
chain: FYCNICGAVFTQKGNLLRHIKL
B14: 46F_47Q_49P_50V_52G_53A_54V_55F_67L_, Q9UKT9 (peptide)
chain: FQCPVCGAVFTQKGNLLRHIKL
B15: 46F_47F_49P_50Q_52G_53A_54V_55F_67L_, Q9UKT9 (peptide)
chain: FFCPQCGAVFTQKGNLLRHIKL
B16: 46F_47H_49D_50Q_52G_53A_54P_55F_67L_, Q9UKT9 (peptide)
chain: FHCDQCGAPFTQKGNLLRHIKL
B17: 46F_47K_49S_50V_52G_53H_54P_55F_67L_, Q9UKT9 (peptide)
chain: FKCSVCGHPFTQKGNLLRHIKL
B18: 46F_47Y_49P_50I_52G_53H_54M_55F_67L_, Q9UKT9 (peptide)
chain: FYCPICGHMFTQKGNLLRHIKL

Molecular target: T1, CRBN, Q96SW2
Experiment: log2 fold change of degron read counts, EGFP-low vs EGFP+ sorted cells (limma voom), compound-induced degradation; higher = more compound-induced degradation of the degron-EGFP fusion; degrons are variants of IKZF1/3 zinc finger 2; compound dose not given here
Details: Jurkat, 18 h
[1] = compound: compound 19 (5-tert-butyl-thalidomide)
[2] = compound: compound 22 (5-morpholino-thalidomide)
[3] = compound: compound 33 (diphenyl IMiD analogue)
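Further: pooled lentiviral library of zinc finger degron-EGFP fusions in mCherry-positive Jurkat cells, FACS-sorted after compound exposure, with degron abundance counted by next-generation sequencing.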

Row | Sequence | log2 fold change of degron read counts [1] | log2 fold change of degron read counts [2] | log2 fold change of degron read counts [3] | log2 fold change of degron read counts (compound: thalidomide)
1 | B1 | -2.06 | -1.04 | -0.776 | 0.0621
2 | B2 | -2.5 | -2.32 | -1.56 | -1.14
3 | B3 | -1.64 | -1.04 | -1.94 | 0.449
4 | B4 | -1.41 | -0.169 | 1.97 | 1.09
5 | B5 | -0.832 | 1.08 | 1.95 | 1.7
6 | B6 | 1.86 | 1.28 | 2.79 | 1.39
7 | B7 | 3.56 | 2.4 | 2.72 | 1.15
8 | B8 | -2.28 | -1.6 | 0.556 | -0.724
9 | B9 | -1.53 | 0.725 | 0.715 | 3.42
10 | B10 | -1.01 | 2.01 | 1.99 | 3.47
11 | B11 | -2.43 | -2.68 | -2.59 | -1.81
12 | B12 | 0.0323 | -0.349 | 1.32 | 1.15
13 | B13 | 1.85 | 2.59 | 1.47 | -0.489
14 | B14 | -0.23 | 3.11 | 2.75 | 3.75
15 | B15 | 0.252 | 0.896 | 0.248 | -0.636
16 | B16 | -0.672 | -1.82 | -1.8 | -2.97
17 | B17 | -2.15 | -2.09 | -2.23 | -1.7
18 | B18 | -1.06 | -1.25 | -0.462 | -1.34
